In PubChem BioAssay (NCATS):
Records with an inconclusive call do not appear. Activity calls are given as the source filed them. Unless noted, calls follow the shape of the full dose curve.

Experiments:
[1] = target: Peroxisome proliferator-activated receptor delta (Homo sapiens) (UniProt Q03181); experiment: qHTS assay for small molecule agonists of peroxisome proliferator-activated receptor delta signaling (AID 588534);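 also: 0% = DMSO basal wells and 100% = positive control agonist at 10 µM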
Method in brief: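 Cells carrying a PPAR-delta beta-lactamase reporter were treated with compounds for 18 h at 37 °C in agonist mode. CCF4 fluorescence was read after 2 h; EC50 and efficacy from Hill fits.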

[2] = qHTS assay for small molecule antagonists of peroxisome proliferator-activated receptor delta signaling (AID 588535; active = well fitted inhibition curve with a large enough effect in the signal ratio, with a control signal flat, not every such curve was filed as active; the % refers to the signal ratio;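 as to max response: cells co-treated with a PPAR-delta agonist as stimulator during compound exposure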); settings: HEK293T PPARd-UAS-bla, beta-lactamase FRET ratio, 18 h; 460 nm channel
Method in brief: (§1)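 Reporter: UAS-bla under PPAR-delta response element, HEK293T host. Medium: 2% charcoal/dextran FBS. Dosing: titration, 18 hrs, 37 C. Detection: CCF4, 2 hrs RT, 405 ex/460 and 530 em.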

[3] = target: Peroxisome proliferator-activated receptor delta (Homo sapiens) (UniProt Q03181); experiment: as above
Method in brief: as §1

[4] = target: Vitamin D3 receptor (Homo sapiens) (UniProt P11473); experiment: qHTS assay for small molecule antagonists of vitamin D receptor signaling (AID 588541);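 also: receptor activated by calcitriol during compound treatment; series mostly up to about 77 µM; % is scaled to controls: 0 for no effect and ±100 for the full control effect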
Chain of Vitamin D3 receptor (Homo sapiens) (P11473 whole entry, looked up): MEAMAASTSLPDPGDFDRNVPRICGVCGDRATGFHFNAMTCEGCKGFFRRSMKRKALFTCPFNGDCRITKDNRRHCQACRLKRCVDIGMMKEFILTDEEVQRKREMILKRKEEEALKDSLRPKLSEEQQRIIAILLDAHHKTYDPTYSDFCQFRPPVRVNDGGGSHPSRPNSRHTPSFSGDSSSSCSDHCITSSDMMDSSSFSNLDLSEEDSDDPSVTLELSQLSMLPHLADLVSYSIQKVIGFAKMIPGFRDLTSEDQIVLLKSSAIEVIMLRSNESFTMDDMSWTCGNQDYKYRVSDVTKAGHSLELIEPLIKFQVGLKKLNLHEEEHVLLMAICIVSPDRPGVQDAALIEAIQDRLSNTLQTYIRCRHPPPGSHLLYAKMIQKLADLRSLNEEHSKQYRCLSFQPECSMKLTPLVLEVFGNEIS
Method in brief: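 VDR-UAS-bla HEK293T cells (2000/well, 2% charcoal-stripped FBS) were treated with titrated compounds plus 1-alpha,25-dihydroxyvitamin D3 (50 nM or 3 nM final) for 16 h at 37 C. CCF4 beta-lactamase fluorescence was read; Hill fits gave IC50.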

[5] = target: Vitamin D3 receptor (Homo sapiens) (UniProt P11473); experiment: qHTS assay for small molecule agonists of vitamin D receptor signaling (AID 588543);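 also: 0% = DMSO basal and 100% = reference agonist control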
Method in brief: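 GeneBLAzer VDR-UAS-bla HEK293T cells in 2% charcoal-stripped FBS medium were dosed with compound titrations for 16 h at 37 °C; CCF4 β-lactamase readout (405 nm ex, 460/530 nm em). EC50 and efficacy from Hill fits, normalized to 50 nM calcitriol (100%) and DMSO (0%).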

[6] = target: Retinoic acid receptor RXR-alpha (Homo sapiens) (UniProt P19793); experiment: qHTS assay for small molecule agonists of retinoid X receptor alpha signaling (AID 588544);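 also: 0% = DMSO basal wells and 100% = reference agonist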
Chain of Retinoic acid receptor RXR-alpha (Homo sapiens) (P19793 whole entry, looked up): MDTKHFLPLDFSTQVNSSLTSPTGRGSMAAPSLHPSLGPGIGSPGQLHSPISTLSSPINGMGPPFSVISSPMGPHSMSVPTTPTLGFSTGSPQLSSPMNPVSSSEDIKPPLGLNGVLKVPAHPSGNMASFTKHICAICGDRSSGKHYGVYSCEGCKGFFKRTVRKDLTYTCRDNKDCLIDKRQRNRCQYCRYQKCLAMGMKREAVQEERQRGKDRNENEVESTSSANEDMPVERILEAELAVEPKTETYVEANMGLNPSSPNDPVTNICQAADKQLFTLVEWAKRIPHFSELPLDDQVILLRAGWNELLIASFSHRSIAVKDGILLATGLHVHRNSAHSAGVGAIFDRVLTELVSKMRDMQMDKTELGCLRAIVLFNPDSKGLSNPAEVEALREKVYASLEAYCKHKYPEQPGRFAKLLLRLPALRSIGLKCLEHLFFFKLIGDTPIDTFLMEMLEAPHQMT

[7] = target: Thyroid hormone receptor beta (Homo sapiens) (UniProt P10828); experiment: qHTS assay for small molecule agonists of thyroid hormone receptor beta signaling (AID 588545);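 also: 0% = DMSO only and 100% = 10 nM T3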
Chain of Thyroid hormone receptor beta (Homo sapiens) (P10828 whole entry, looked up): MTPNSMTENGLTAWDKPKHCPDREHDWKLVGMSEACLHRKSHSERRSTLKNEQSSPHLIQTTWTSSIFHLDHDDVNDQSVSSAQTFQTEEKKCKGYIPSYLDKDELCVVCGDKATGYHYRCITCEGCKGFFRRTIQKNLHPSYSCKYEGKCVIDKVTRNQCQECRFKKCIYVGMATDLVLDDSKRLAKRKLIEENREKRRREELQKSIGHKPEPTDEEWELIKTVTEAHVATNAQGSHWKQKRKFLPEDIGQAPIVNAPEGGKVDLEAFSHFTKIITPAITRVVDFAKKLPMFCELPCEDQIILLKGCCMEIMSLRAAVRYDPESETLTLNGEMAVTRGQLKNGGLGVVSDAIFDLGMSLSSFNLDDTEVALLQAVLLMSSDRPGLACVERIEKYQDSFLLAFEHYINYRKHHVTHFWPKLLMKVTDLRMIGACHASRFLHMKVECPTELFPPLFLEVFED
Method in brief: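 TR-UAS-bla GripTite HEK 293 cells (2500/well, medium with 2% charcoal/dextran FBS) were treated in agonist mode for 18 h at 37 C, titrated. Beta-lactamase was read by CCF4 ratio after 2 h; normalized to 10 nM T3 (100%) and DMSO, Hill-fitted for EC50 and efficacy.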

[8] = qHTS assay for small molecule activators of the p53 signaling pathway (AID 651743; active = well fitted activation curve with a large enough effect in the signal ratio, not every such curve was filed as active; the % refers to the signal ratio; also: series mostly up to about 92 µM; % of control where 0% means no effect); settings: HCT-116 p53RE-bla, beta-lactamase FRET ratio, 16 h; activation: stronger effect = higher value
Method in brief: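 Cell-based beta-lactamase reporter (p53 response elements, HCT-116 background). After a 5-hour preincubation, cells received compound for 16 hours at 37 C; substrate development ran 2 hours at room temperature.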

[9] = qHTS assay for environmental chemicals that activate the Aryl hydrocarbon Receptor (AhR) signaling pathway (AID 651777; active = well fitted curve in the direction sought with a large enough effect; an effect the other way counts as inactive or inconclusive; also: % of control where 0% means no effect; nearly all actives have a fitted effect of over 15% in size); settings: 1A2-DRE human hepatoma cells, luciferase, 24 h; activation: stronger effect = higher value
Method in brief: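 Measured luciferase activity, read 30 min after One-Glo addition at room temperature, from human hepatoma cells bearing a dioxin response element–CYP1A2 promoter reporter and exposed to compound for 24 hr at 37 C.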

[10] = target: Peroxisome proliferator-activated receptor alpha (Homo sapiens) (UniProt Q07869); experiment: qHTS assay for small molecule agonists of the peroxisome proliferator-activated receptor alpha (PPARalpha) signaling pathway (AID 651778; active = well fitted curve in the direction sought with a large enough effect; an effect the other way counts as inactive or inconclusive; also: % of control where 0% means no effect); settings: PathHunter PPARalpha complementation, chemiluminescence, 6 h; max response: stronger effect = higher value
Chain of Peroxisome proliferator-activated receptor alpha (Homo sapiens) (Q07869 whole entry, looked up): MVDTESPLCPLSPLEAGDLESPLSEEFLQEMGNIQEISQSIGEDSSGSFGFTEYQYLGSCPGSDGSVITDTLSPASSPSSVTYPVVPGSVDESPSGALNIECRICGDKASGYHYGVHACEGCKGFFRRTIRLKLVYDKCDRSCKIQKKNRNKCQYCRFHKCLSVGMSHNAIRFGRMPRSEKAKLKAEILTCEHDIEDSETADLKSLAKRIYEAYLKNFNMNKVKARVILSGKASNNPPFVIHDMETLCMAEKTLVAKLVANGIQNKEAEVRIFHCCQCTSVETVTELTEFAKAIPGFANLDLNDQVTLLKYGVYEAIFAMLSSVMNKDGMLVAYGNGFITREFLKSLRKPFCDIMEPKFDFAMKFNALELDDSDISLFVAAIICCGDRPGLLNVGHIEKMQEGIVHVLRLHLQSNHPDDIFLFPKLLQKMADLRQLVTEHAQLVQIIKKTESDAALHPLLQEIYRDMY
Method in brief: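 Cells plated at 2,000/well and held overnight at 37 C, 5% CO2, then compound added by pin tool for 6 hr; after PathHunter detection reagent and 60 min at room temperature, chemiluminescence from enzyme complementation was read.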

[11] = qHTS assay for small molecule agonists of the antioxidant response element (ARE) signaling pathway measured by Nrf2-dependant transcriptional activity (AID 720636; active = well fitted curve in the direction sought with a large enough effect in the repeat runs; an effect the other way counts as inactive or inconclusive;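 also: HepG2 cells with an ARE-driven luciferase reporter; % of control where 0% means no effect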)
Method in brief: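 In HepG2 cells engineered with an Nrf2-responsive luciferase gene, ARE induction was quantified as luminescence after 16 hr compound treatment at 37 C.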

[12] = qHTS assay for small molecule agonists of the antioxidant response element (ARE) signaling pathway measured by Nrf2-dependant transcriptional activity - cell viability counter screen (AID 720653; active = well fitted curve in the direction sought with a large enough effect in the repeat runs; an effect the other way counts as inactive or inconclusive; also: % is scaled to controls: 0 for no effect and ±100 for the full control effect); settings: ARE-bla HepG2 viability, CellTiter-Glo ATP luminescence, 16 h; max response: stronger effect = lower value
Method in brief: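 ARE-bla HepG2 cells (2,000/well) rested 5 hrs at 37C/5% CO2, then exposed to compounds in DMSO for 16 hrs. Viability was read in the same wells as intracellular ATP by luminescence, 30 min at room temperature after reagent addition.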

[13] = qHTS assay for cell viability of HEK293 cells (AID 743288; active = well fitted curve in the direction sought with a large enough effect; an effect the other way counts as inactive or inconclusive; also: % is scaled to controls: 0 for no effect and ±100 for the full control effect; nearly all actives have a fitted effect of over 50% in size); settings: ATP luminescence (CellTiter-Glo), 18 h; max response: stronger effect = lower value
Method in brief: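 Parental HEK293 cells were seeded at 2,000 cells/well, rested at least 5 h at 37 C, then exposed to compounds in DMSO for 18 h at 37 C. Viability was read as ATP-dependent luciferase luminescence after 30 min at room temperature.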

[14] = qHTS assay for cell viability of the p53RE-bla HCT-116 cell line (AID 743292; active = well fitted curve in the direction sought with a large enough effect; an effect the other way counts as inactive or inconclusive; also: % is scaled to controls: 0 for no effect and ±100 for the full control effect; nearly all actives have a fitted effect of over 55% in size)
Method in brief: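 Intracellular ATP of p53RE-bla HCT-116 cells measured by luciferase luminescence following 16 h compound incubation at 37 C; DMSO-only wells served as vehicle controls.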

[15] = target: Bile acid receptor (Homo sapiens) (UniProt Q96RI1); experiment: qHTS assay for small molecule agonists of farnesoid X receptor signaling (AID 588527); settings: HEK293T FXR-UAS-bla, beta-lactamase ratio, 16 h; activation: stronger effect = higher value;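 also: series mostly up to about 77 µM; 0% = vehicle basal and 100% = reference agonist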
Chain of Bile acid receptor (Homo sapiens) (Q96RI1 whole entry, looked up): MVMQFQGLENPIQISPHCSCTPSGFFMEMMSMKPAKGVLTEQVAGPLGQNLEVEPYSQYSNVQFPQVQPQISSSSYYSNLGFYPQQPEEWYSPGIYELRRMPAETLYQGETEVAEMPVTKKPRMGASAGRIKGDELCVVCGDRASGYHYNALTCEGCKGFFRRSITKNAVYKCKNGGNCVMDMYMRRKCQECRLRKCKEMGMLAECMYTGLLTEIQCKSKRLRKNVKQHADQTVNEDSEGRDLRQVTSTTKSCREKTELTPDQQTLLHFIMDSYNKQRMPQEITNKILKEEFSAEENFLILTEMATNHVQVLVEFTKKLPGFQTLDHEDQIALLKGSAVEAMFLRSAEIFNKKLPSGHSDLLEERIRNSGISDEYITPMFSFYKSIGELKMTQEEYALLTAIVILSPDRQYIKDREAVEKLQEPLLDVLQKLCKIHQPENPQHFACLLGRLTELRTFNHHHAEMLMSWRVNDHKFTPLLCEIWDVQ
Method in brief: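 FXR-UAS-bla HEK293T, 10% dialyzed FBS; cpds up to 92 uM titration, 16 h 37 C; CCF4 dye 2 h RT; fluorescence. Normalized to chenodeoxycholic acid 100 uM (100%) and DMSO (0%); Hill fit gives EC50, efficacy.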

[16] = qHTS assay for small molecule antagonists of retinoid X receptor alpha signaling (AID 588546; active = well fitted inhibition curve with a large enough effect in the signal ratio, with a control signal flat, not every such curve was filed as active; the % refers to the signal ratio;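 also: cells stimulated with 9-cis-retinoic acid as agonist; % is scaled to controls: 0 for no effect and ±100 for the full control effect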); settings: HEK293T RXRa-UAS-bla, beta-lactamase ratio, antagonist mode; measured here: W530 green channel, cytotoxicity proxy
Method in brief: (§2)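 Beta-lactamase reporter inhibition, read as CCF4 fluorescence ratio (ex 405, em 460/530 nm) after 2 h at RT. HEK293T UAS-bla cells, 2500/well, were stimulated with 9-cis-RA at 500 or 100 nM final alongside test compound for 18 h at 37 C.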

[17] = target: Retinoic acid receptor RXR-alpha (Homo sapiens) (UniProt P19793); experiment: as above; settings: HEK293T RXRa-UAS-bla, beta-lactamase ratio, antagonist mode
Method in brief: as §2

[18] = qHTS assay for small molecule activators of the nuclear factor-kappa B (NF-kB) signaling pathway (AID 651749; active = well fitted activation curve with a large enough effect in the signal ratio; the % refers to the signal ratio; also: series mostly up to about 77 µM; % of control where 0% means no effect); settings: NF-kB-bla ME-180 cells, beta-lactamase FRET ratio, 16 h; activation: stronger effect = higher value
Method in brief: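 Screening used 2,000 ME-180 reporter cells per well exposed to pinned compound (23 nL) or DMSO; after 16 hr at 37C, beta-lactamase expression under NF-kB control was assessed through FRET.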

[19] = target: Nuclear receptor subfamily 1 group I member 2 (Rattus norvegicus) (UniProt Q9R1A7); experiment: qHTS assay for small molecule activators of the rat pregnane X receptor (rPXR) signaling pathway (AID 651751; call rule not given here; also: 0% is about no effect); settings: rPXR reporter cells, luciferase (One-Glo), 24 h
Chain of Nuclear receptor subfamily 1 group I member 2 (Rattus norvegicus) (Q9R1A7 whole entry, looked up): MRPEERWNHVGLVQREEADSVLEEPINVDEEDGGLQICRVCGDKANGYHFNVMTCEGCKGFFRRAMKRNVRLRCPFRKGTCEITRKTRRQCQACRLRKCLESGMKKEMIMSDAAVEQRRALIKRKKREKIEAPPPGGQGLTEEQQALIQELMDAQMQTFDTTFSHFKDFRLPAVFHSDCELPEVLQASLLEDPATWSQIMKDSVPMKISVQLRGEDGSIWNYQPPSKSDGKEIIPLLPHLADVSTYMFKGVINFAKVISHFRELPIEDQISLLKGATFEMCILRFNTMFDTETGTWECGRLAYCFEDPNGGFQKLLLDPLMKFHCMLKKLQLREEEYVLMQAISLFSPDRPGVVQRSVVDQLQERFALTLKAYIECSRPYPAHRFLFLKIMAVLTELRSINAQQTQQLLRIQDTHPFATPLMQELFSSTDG

[20] = target: Bile acid receptor (Homo sapiens) (UniProt Q96RI1); experiment: qHTS assay for small molecule antagonists of farnesoid X receptor signaling (AID 588526); also: % is scaled to controls: 0 for no effect and ±100 for the full control effect
Method in brief: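 Concentration-response titrations were fitted to the Hill equation for half-maximal inhibition and maximal response, with data normalised to 50 uM chenodeoxycholic acid and DMSO control wells. Cells: FXR-UAS-bla HEK293T, dialyzed FBS.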

Chain of Peroxisome proliferator-activated receptor delta (Homo sapiens) (Q03181 whole entry, looked up): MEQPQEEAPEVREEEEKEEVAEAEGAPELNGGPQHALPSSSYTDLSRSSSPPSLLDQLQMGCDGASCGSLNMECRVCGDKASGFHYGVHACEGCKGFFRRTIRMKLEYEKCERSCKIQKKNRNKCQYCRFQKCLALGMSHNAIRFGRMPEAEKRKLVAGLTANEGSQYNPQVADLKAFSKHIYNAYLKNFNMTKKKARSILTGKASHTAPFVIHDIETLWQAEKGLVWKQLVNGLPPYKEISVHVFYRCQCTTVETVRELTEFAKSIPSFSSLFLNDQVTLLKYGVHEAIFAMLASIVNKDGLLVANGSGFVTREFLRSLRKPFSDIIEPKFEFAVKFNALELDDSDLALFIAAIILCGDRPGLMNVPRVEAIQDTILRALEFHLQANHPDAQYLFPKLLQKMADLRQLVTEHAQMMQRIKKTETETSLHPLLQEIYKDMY

| SMILES | outcome [1] | max response [2] | Potency [3] | Potency [4] | outcome [5] | Potency [6] | Potency [7] | activation [8] | activation [9] | max response [10] | Potency [11] | max response [12] | max response [13] | Potency [14] | activation [15] | max response [16] | max response [17] | activation [18] | max response [19] | Potency [20] |
| --- | --- | --- | --- | --- | --- | --- | --- | --- | --- | --- | --- | --- | --- | --- | --- | --- | --- | --- | --- | --- |
| O=CNC(N1CCN(C(NC=O)C(Cl)(Cl)Cl)CC1)C(Cl)(Cl)Cl (stereo not given) | inactive | 26.2% | inactive | inactive | inactive | inactive | inactive | -7.11% (inactive) | 0.502% (inactive) | -1.75% (inactive) | inactive | -22.2% (inactive) | -20.2% (inactive) | inactive |  |  |  |  |  |  |
| COc1ccc(/C(=C/C(=O)N2CCOCC2)c2ccc(Cl)cc2)cc1OC |  |  |  | inactive | inactive | inactive | inactive | -3.46% (inactive) | -0.517% (inactive) | 0.316% (inactive) | inactive | -2.69% (inactive) | -14.1% (inactive) | inactive | -0.563% (inactive) | 24.3% | -50.8% (inactive) | -1.84% (inactive) | 8.84% (inactive) |  |
| CC(Oc1cccc(Cl)c1)C(=O)O (stereo not given) | inactive | 47.7% | inactive | inactive | inactive | inactive | inactive | 0.409% (inactive) | -0.19% (inactive) | -0.485% (inactive) | inactive | -0.643% (inactive) |  | inactive | 0.618% (inactive) | -2.12% | -12.8% (inactive) |  | -1.92% (inactive) | inactive |
| CCNc1nc(NC(C)C)nc(SC)n1 | inactive | 5.95% | inactive | inactive | inactive | inactive | inactive |  |  | -2.07% (inactive) | inactive | 4.35% (inactive) | -10.8% (inactive) | inactive |  | -15.6% | -29% (inactive) | -1.51% (inactive) | -3.53% (inactive) |  |
| O=C(NC(=O)c1c(F)cccc1F)Nc1cc(Cl)c(OC(F)(F)C(F)C(F)(F)F)c(Cl)c1F (stereo not given) | inactive | 39.8% | inactive |  |  | inactive | inactive | 2.49% (inactive) | 6.63% (inactive) | 6.43% (inactive) |  | -22% (inactive) | -24.3% (inactive) | inactive | 3.38% (inactive) | -6.84% | 4.34% (inactive) | 4.04% (inactive) | 9.17% (inactive) | inactive |
| Nc1c(Cl)c(F)nc(OCC(=O)O)c1Cl |  |  |  | inactive | inactive | inactive |  | 0.955% (inactive) | 1.14% (inactive) | 0.318% (inactive) | inactive | 1.18% (inactive) | 4.54% (inactive) | inactive |  | -12.1% | -9.36% (inactive) | 0.422% (inactive) | -2.68% (inactive) |  |
